# This excerpt belongs to a sample that is enriched for hits.
# Sfp PPTase inh: Sfp phosphopantetheinyl transferase inhibition. Q9F4F7. Biochemical Sfp PPTase activity, qHTS. Potency, µM, hits mostly inhibitors. 3.5% of 310,000 active. AID 1490;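 note: the enzyme is Sfp with the accession as filed and its product quenches rhodamine fluorescence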
#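 With Hepes-Na pH 7.6 buffer containing 10 mM MgCl2, Sfp (15 nM) modified BHQ-2-YbbR (12.5 uM) using rhodamine-CoA (5 uM). Two reads 30 minutes apart at 525/598 nm yielded each well's rate.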
# VDR inh: vitamin D3 receptor (human) inhibition; 0.93% of 400,000 active; P11473; Potency, µM, most hits filed as inhibitors; VDR-SRC2-3 peptide fluorescence polarization, 2 h
# Target sequence (P11473 whole entry, looked up): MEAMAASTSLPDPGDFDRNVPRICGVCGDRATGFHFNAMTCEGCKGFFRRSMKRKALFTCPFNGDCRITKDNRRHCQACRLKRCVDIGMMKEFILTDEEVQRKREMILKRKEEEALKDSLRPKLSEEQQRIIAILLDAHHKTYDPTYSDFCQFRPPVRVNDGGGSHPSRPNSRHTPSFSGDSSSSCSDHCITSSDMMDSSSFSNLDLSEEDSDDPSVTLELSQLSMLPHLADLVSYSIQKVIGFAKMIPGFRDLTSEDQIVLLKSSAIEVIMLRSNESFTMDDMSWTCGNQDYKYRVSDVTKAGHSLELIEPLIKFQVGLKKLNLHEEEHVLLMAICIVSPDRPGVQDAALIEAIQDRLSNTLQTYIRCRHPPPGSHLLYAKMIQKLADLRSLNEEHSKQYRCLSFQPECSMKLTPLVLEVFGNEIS
#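 The screen uses fluorescence polarization to detect compounds that interfere with recruitment of the SRC2-3 coactivator peptide to VDR; plates are read after 2 h at room temperature.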
# Glioma ERSR ind: inducers of ER stress response in human glioma cells; Potency, µM, actives largely listed as activators; U87-MG GRP78 promoter luciferase reporter, 16 h; 0.02% of 420,000 active; note: series mostly up to about 76 µM; nearly all actives have a fitted effect of over 35% in size
#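 Stably transfected U87-MG human glioma cells carrying a GRP78-based luminescent sensor were seeded at 1000 cells/well, pin-dosed with compounds and incubated 16 h. Luciferase reagent was then added, and end-point luminescence was read after 10 min at room temperature.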
# 12-LOX inh: blocks human arachidonate 12S-lipoxygenase | P18054 | purified 12hLO, xylenol orange hydroperoxide absorbance | Potency, µM (titrated, usually from 108 µM), usual class: inhibitors | 1.1% of 580,000 active | AID 1671190
#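 Purified human 12hLO (150 nM final) in 25 mM Hepes, 0.01% Triton X-100, pH 7.0 was preincubated 15 min at room temperature with compound. Then 40 uM arachidonic acid was added, 30 min. Hydroperoxide was read by Fe-XO absorbance ratio 573/405 nm.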
# G9a inh: G9a (human) methyltransferase inhibition. Q96KQ7. G9a H3K9 monomethylation, AlphaScreen, 2 h. Potency, µM (highest dose often 102 µM), most hits filed as inhibitors. 8.8% of 350,000 active. AID 504332; note: nearly all actives have a fitted effect of over 75% in size
# Target sequence (Q96KQ7 913-1193 limits assumed): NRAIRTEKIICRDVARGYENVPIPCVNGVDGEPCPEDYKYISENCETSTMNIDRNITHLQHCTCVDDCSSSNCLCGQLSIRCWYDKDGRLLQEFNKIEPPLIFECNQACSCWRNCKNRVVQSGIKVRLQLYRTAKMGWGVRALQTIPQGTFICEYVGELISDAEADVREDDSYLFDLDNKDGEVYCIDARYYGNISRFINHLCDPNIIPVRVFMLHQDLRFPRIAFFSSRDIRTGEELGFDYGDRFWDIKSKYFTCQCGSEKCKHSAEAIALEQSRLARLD
#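 Readings reflect AlphaScreen signal from monomethyl-H3K9 antibody detection. HMT at 20 nM; substrate b-H3K9 500 nM; cofactor SAM 20 uM; 2 h RT reaction; compounds tested as titrations in qHTS with 15 min preincubation.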
# USP1-UAF1 confirm: blocks human USP1/UAF1 cleavage of Ub-Rhodamine; Ub-Rhodamine cleavage, fluorescence kinetic read; shares compounds with VDR inh; 50% of 50 active; Potency, µM (top dose mostly 114 µM), hits mostly inhibitors
# VDR inh confirm: inhibits human vitamin D receptor, primary hit validation; shares compounds with VDR inh; VDR-coactivator inhibition assay, qHTS confirmation; Potency, µM, usual class: inhibitors; 89% of 840 active; AID 602199
# VDR FP: VDR (human) coactivator binding inhibition, fluorescein polarization | shares compounds with VDR inh | VDR-coactivator binding, fluorescein fluorescence polarization | Potency, µM (doses to about 57.1 µM), usual class: inhibitors | 48% of 840 active
# VDR bla reporter: VDR (human) inhibition, cell-based beta-lactamase validation; shares compounds with VDR inh; VDR beta-lactamase reporter cells, FRET ratio; cells co-treated with VDR agonist LG190178; Potency, µM (doses to about 46.1 µM), most hits filed as inhibitors; 23% of 840 active
# VDR viability: counter-screen for vitamin D receptor inhibitors: cytotoxicity | 18% of 840 active | Potency, µM (top dose mostly 48.3 µM), actives largely listed as cytotoxic | shares compounds with VDR inh | cytotoxicity counter-screen, cell viability, qHTS; note: nearly all actives have a fitted effect of over 75% in size
# Numbers stand for hits; . = inactive; ? = inconclusive; / = no result shown; [ ] = remark or other dose. Calls come from the whole dose curve; as a rule, active = well fitted curve in the direction sought with a large enough effect; inconclusive = small, poorly fitted or top-dose-only effect, or another doubt; inactive = no such curve, though single readings can be large; an effect the other way counts as inactive or inconclusive.
SMILES,Sfp PPTase inh,VDR inh,Glioma ERSR ind,12-LOX inh,G9a inh,VDR inh confirm,VDR FP,VDR bla reporter,VDR viability,others
COc1ccc(-n2c(SCC#N)nc3c(sc(=S)n3-c3ccccc3)c2=O)c(OC)c1,14µM,25µM,.,.,2µM,8.4,?,.,.,
COc1ccc(NC(=S)NC(NC(=O)c2cccc(Cl)c2)C(Cl)(Cl)Cl)c([N+](=O)[O-])c1 (stereo not drawn),.,.,.,?,?,/,/,/,/,
O=C1/C(=C/c2ccncc2)CCC/C1=C\c1ccncc1,?,7.1µM,.,.,?,5.3,3.5µM,3.3µM,21µM,
NC(N)=NC(N)=Nc1ccccc1Cl,/,/,/,.,/,/,/,/,/,
CCCn1c(C)cc(C(=O)COC(=O)c2cc(C)nc3ccccc23)c1C,/,/,/,.,/,/,/,/,/,
CC1(C)Cc2ccccc2C2=NNC(=O)C2=N1,.,11µM,.,.,.,?,?,.,?,
O=C(Cc1ccc(Cl)cc1)Nc1ccc(Br)cn1,.,.,.,.,.,/,/,/,/,
c1ccc(CCC2CCNCC2)cc1,/,/,/,.,/,/,/,/,/,
COc1ccc(/C=C2\C(=O)N(c3c(Cl)cc(Cl)cc3Cl)N=C2NC(=O)c2cccc([N+](=O)[O-])c2)cc1,?,?,.,/,.,2.8,1.3µM,?,.,
CC(C)OC(=O)C(CC(=O)O)N1CCCC1 (stereo not drawn),/,/,/,.,/,/,/,/,/,
O=C1OC(NC(=O)c2ccccc2)C(n2cc(CO)nn2)=C1Cl (stereo not drawn),4µM,40µM,.,.,?,?,?,.,.,
Cc1cccc2c1c1ccc3c(c1n2C)C(=O)C=CC3=O,3.5µM,22µM,.,?,2µM,9.5,13µM,7.3µM,8.9µM,
COc1cc(C2Oc3ccccc3C=C2[N+](=O)[O-])cc(OC)c1OC (stereo not drawn),?,22µM,.,?,/,17,?,?,?,
CCOc1cc(Br)cc2cc(C(=O)NCc3ccccc3)c(=O)oc12,/,/,/,.,/,/,/,/,/,
COc1ccc(C)cc1Nc1nc(N)c2cc(OC)c(OC)cc2n1,.,.,.,.,?,/,/,/,/,
O=C(COc1ccccc1)Nc1nnc(-c2ccco2)o1,.,.,.,.,?,/,/,/,/,
C=CC[N+]1(CC#CCOC(c2ccccc2)c2ccccc2)CCCCC1,/,/,/,.,/,/,/,/,/,
O=C(/C(=C/c1ccc(Cl)cc1)c1nc2ccccc2[nH]1)c1cccs1,.,18µM,.,/,?,9.5,?,6.5µM,8.2µM,
Cc1ccccc1CS(=O)(=O)c1nnc([C@H](CC(C)C)NC(=O)OC(C)(C)C)o1,22µM,20µM,.,.,35µM,11,7.1µM,?,?,
Cc1ccc(CN(C)CC(=O)NC(C)c2ccc(C)c(C)c2)o1 (stereo not drawn),/,/,/,.,/,/,/,/,/,
O=[N+]([O-])c1ccc(Sc2cccc[n+]2[O-])c2nonc12,1.3µM,8.9µM,.,.,0.5µM,6,?,3.7µM,?,
O=C(C1CCCN(Cc2ccc(Br)cc2)C1)N1CCCCC1 (stereo not drawn),?,.,.,?,?,/,/,/,/,
CCc1ccc(/C=C/C(=O)c2ccc(S(=O)(=O)N(C)C)cc2)cc1,.,?,.,.,?,?,6.3µM,.,?,
CC(C)(C)c1nnc(NS(=O)(=O)c2ccc([N+](=O)[O-])cc2)s1,.,?,.,?,10µM,22,25µM,.,.,
CCc1oc2ccccc2c1C(=O)CCN1CCCCC1,?,?,.,?,1.4µM,7.1,4µM,.,.,
SMILES,Sfp PPTase inh,VDR inh,Glioma ERSR ind,12-LOX inh,G9a inh,VDR inh confirm,VDR FP,VDR bla reporter,VDR viability,others
COc1ccc(OC)c(-c2c3cc(O)c(=O)cc-3oc3cc(O)c(O)cc23)c1,11µM,25µM,.,/,6.3µM,24,?,.,?,
CC(=O)c1ccc(N=C2C(=O)Nc3ccccc32)cc1,.,4µM,.,.,?,3.4,3.5µM,.,.,
Oc1c(C(c2ccccc2)N2CCOCC2)ccc2ccccc12 (stereo not drawn),/,20µM,.,?,/,4.7,3.2µM,.,?,
Cc1ccc(OCCC(=O)OCC(=O)N2CCN(S(=O)(=O)c3ccc(Cl)cc3)CC2)cc1,/,.,.,.,.,/,/,/,/,
CCN(Cc1cccs1)C(=O)c1ccc(NS(C)(=O)=O)cc1,/,/,/,.,/,/,/,/,/,
O=C(Nc1c2c(nc3ccccc13)CCCC2)c1ccccc1Cl,.,.,.,.,.,/,/,/,/,
CS(=O)(=O)c1ccc(S(=O)CC(=O)OCc2ccccc2)c([N+](=O)[O-])c1 (stereo not drawn),.,18µM,.,.,10µM,9.5,13µM,?,21µM,
CN1CCN(C(=O)c2sc(=S)n(-c3ccccc3)c2N)CC1,.,45µM,.,?,?,11,?,.,.,
Cc1ccccc1Nc1nc(N)nc(COC(=O)c2c(C)noc2C)n1,/,.,.,.,/,/,/,/,/,
O=C(COC(=O)c1ccc2ncsc2c1)Nc1cccc(Cl)c1,/,.,.,.,.[12.7 µM],/,/,/,/,
CNC(=O)c1nnsc1S(=O)c1ccc(Cl)cc1 (stereo not drawn),13µM,5.6µM,.,.,35µM,3.8,4.5µM,16µM,?,
CCOC(=O)c1sc2cc([N+](=O)[O-])cc(SCCO)c2c1N,.,.,.,.,.,/,/,/,/,
O=C(/C=C/c1ccccc1)c1ccccc1,?,18µM,?,.,.,16,11µM,26µM,?,
COc1ccc(N=Cc2nc(-c3ccccc3)oc2OC(=O)c2ccccc2)cc1,.,40µM,.,.,.,9.5,?,.,.,
O=C(/C=C/c1ccc([N+](=O)[O-])cc1)c1cccnc1,18µM,56µM,.,.,?,24,8.9µM,.,?,
Cc1nc(N=Nc2ccc(C(=O)O)cc2)c(COP(=O)(O)O)c(C=O)c1O,/,.,.,/,40µM,/,/,/,/,USP1-UAF1 confirm=5.9µM
O=c1oc2ccccc2c(N2CCCCC2)c1CN1CCCC1,.,.,.,.,.,/,/,/,/,
CC1(C)CC(=O)C(C(c2ccc(Br)cc2)C2C(=O)CC(C)(C)CC2=O)C(=O)C1,.,25µM,.,.,45µM,30,18µM,.,.,
CC(C)(C)n1nnnc1C(c1cccnc1)N1CCN(C2CCCCC2)CC1 (stereo not drawn),.,.,.,.,.,/,/,/,/,
Cc1ccc2nc(-c3ccccc3)c(C)c(C(=O)O)c2c1,/,/,/,.,/,/,/,/,/,
CC1=C(C(=O)N2CCOCC2)C(c2ccc(O)cc2)NC(=S)N1 (stereo not drawn),?,.,.,.,?,/,/,/,/,
Cc1cc(C)c(S(=O)(=O)/N=C2/C=C(SCC(=O)O)C(=O)c3ccccc32)cc1C,22µM,7.9µM,?,/,5.6µM,4.2,?,.,?,

# Compound activity as filed in PubChem.
